Measured values as given in PubChem BioAssay AID624417 (National Center for Advancing Translational Sciences (NCATS), 2012).
The campaign covered roughly 410,000 compounds. About 6,400 (1.6%) were called active. A call without a number means that no potency is given here. Not shown: some 20% with an inconclusive outcome. Calls come from the whole dose curve; as a rule, active = well fitted inhibition curve with a large enough effect; inconclusive = small, poorly fitted or top-dose-only effect; inactive = no such curve, though single readings can be large or run the other way. Many of the other results were omitted from the sample, so actives are more common in it than they were.

molecular target: Glucagon-like peptide 1 receptor (Homo sapiens) (UniProt P43220); assay: qHTS of GLP-1 Receptor Inverse Agonists (Inhibition Mode); conditions: HEK293 GLP-1R CRE-luciferase, luminescence, 24 h, GLP-1R form is constitutively active; series mostly up to 38.3 µM; note: nearly all actives have a fitted effect of over 55% in size
Sequence (P43220 whole entry, looked up): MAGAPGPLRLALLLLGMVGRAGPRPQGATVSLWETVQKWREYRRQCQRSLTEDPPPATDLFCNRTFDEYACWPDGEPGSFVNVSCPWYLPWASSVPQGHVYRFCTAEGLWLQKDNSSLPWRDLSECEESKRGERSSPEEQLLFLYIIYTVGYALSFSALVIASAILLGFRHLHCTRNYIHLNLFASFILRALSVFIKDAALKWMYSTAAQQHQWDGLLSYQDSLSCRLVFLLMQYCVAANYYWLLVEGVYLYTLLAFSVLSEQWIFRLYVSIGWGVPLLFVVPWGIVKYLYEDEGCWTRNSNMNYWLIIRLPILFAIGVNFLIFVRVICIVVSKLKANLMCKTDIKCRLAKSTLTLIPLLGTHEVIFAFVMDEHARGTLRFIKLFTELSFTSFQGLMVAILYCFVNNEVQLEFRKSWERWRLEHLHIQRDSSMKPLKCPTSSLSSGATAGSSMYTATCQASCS
Summary of the method: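 HEK293 cells stably co-expressing a cAMP-responsive luciferase reporter and constitutively active GLP-1R were seeded, incubated 12 h, then exposed to compounds for 24 h at 37 C. Luminescence was read 12 min after detection reagent; inverse agonists lower signal.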
Potency is the fitted concentration of half-maximal effect.

Row | SMILES | Potency
1 | CCC(=O)N1CCCC1(C)C(=O)Nc1ccc2c(c1)CCN2C(C)=O (stereo not given) | inactive
2 | CCOc1ccc2[nH]c(=S)sc2c1 | inactive
3 | O=C(Nc1ccccc1)Oc1cccc2cccnc12 | 3.98 µM (active)
4 | Cc1cccc(C(=O)N2CCN(S(=O)(=O)N3CCCCC3)CC2)c1 | inactive
5 | COc1ccc(CN2CCn3ncc(C(=O)Nc4ccc(Cl)cc4Cl)c3C2=O)cc1 | inactive
6 | Cc1ccc(Cl)cc1NC(=O)COC(=O)CC(C)(C)C | inactive
7 | COc1ccc(-c2[nH][nH]c(=O)c2NC(=O)c2ccc([N+](=O)[O-])cc2)cc1 | inactive
8 | CC=CCn1c(SCCCc2ccccc2)nc2c1c(=O)[nH]c(=O)n2C | inactive
9 | CCCn1c(C(O)c2cc(OC)ccc2OC)nc2ccccc21 (stereo not given) | inactive
10 | CC(=O)c1ccc(S(=O)(=O)Nc2ccc(C(=O)NCC(c3ccccc3)N(C)C)cc2)cc1 (stereo not given) | inactive
11 | COc1ccc(NC(=O)CCNC(=O)Cn2cnc3sc4c(c3c2=O)CCCC4)cc1OC | inactive
12 | COc1ccc(C(=O)N(Cc2ccc(N(C)C)cc2)C2CCS(=O)(=O)C2)cc1 (stereo not given) | inactive
13 | CCOc1cccc(-n2nnnc2-c2ccc(OC)cc2)c1 | 2.51 µM (active)
14 | O=C1c2ccccc2S(=O)(=O)N1Cc1c(F)cccc1Cl | inactive
15 | COc1ccc(NC(=S)N2CCC(NC(=O)c3cccc(F)c3)CC2)cc1 | inactive
16 | Cc1ccc(S(=O)(=O)N(Cc2nc(-c3ccc(Cl)cc3)no2)C2CCCCC2)cc1 | 10 µM (active)
17 | Cc1cc2oc(=O)cc(CN(C)Cc3ccccc3)c2cc1Cl | inactive
18 | CCOCCCNCc1cc(Br)ccc1OCC | inactive
19 | Cc1ccccc1OCC(=O)Nc1ccc(S(=O)(=O)N2CCOCC2)cc1 | inactive
20 | CCCNC(=O)C1(C)CCN1C(=O)Cc1ccc(-c2ccccc2)cc1 (stereo not given) | inactive

Row | SMILES | Potency
21 | O=C(Nc1nc2c(s1)CCCC2)c1ccccc1F | 4.47 µM (active)
22 | CCN(CC(=O)Nc1cc(Cl)ccc1C)C(=O)CSCc1ccc(C)cc1 | 10 µM (active)
23 | Cc1ccc(Cl)cc1NC(=O)CSc1nc2ccccc2nc1Cc1ccccc1 | inactive
24 | Cc1cccc(C(=O)OCC(=O)Nc2sccc2C(N)=O)c1C | inactive
25 | CCCCc1nc2ccc(F)cc2cc1C | inactive
26 | CC(C)Oc1c(Br)cc(Br)cc1/C=N/NC(N)=S | 2.51 µM (active)
27 | COc1ccc(-c2ccc(CN3C(C(C)C)C(=O)N(Cc4cn(CC5CCCCC5)nn4)CCS3(=O)=O)cc2)cn1 (stereo not given) | inactive
28 | Cc1c(NC(=O)CSc2nnnn2-c2ccc(C(=O)O)cc2)c(=O)n(-c2ccccc2)n1C | inactive
29 | Cc1nnc(SC(C)C(=O)c2c[nH]c3ccccc23)n1C1CC1 (stereo not given) | inactive
30 | CSc1nsc(SC)c1NC(=O)OC1CCCCC1 | 7.08 µM (active)
31 | Cc1cccc(NS(=O)(=O)c2ccc(-c3cnc(C4CC4)o3)cc2)c1 | 0.891 µM (active)
32 | O=C(c1nnc(-c2ccc(Cl)cc2)o1)C1CCCC1 | inactive
33 | C[C@H](CO)N1C[C@H](C)[C@@H](CN(C)C(=O)c2cccc(F)c2)Oc2cc(-c3cncnc3)ccc2S1(=O)=O | inactive
34 | COc1ccc(S(=O)(=O)N2CCC(C(=O)NCCC(=O)Nc3ccccc3OC)CC2)cc1 | inactive
35 | O=C(c1ccc(CS(=O)Cc2ccccc2Cl)o1)N1CCN(c2ccccc2)CC1 (stereo not given) | inactive
36 | COc1ccc(CC(=O)N/N=C/c2cc([N+](=O)[O-])cc(Br)c2O)cc1 | inactive
37 | Cc1ccc(C=O)c([B-](F)(F)F)c1 | inactive
38 | COc1ccc(N2CCN(CCNC(=O)c3nnc(Cc4c(F)cccc4Cl)o3)CC2)cc1 | inactive
39 | O=C(NCC(F)(F)F)c1ccc(S(=O)(=O)NCCc2ccc3c(c2)OCCO3)cc1 | inactive
40 | CCn1c(SCC(=O)N2CCCC2=O)nc2ccccc21 | inactive

Row | SMILES | Potency
41 | CCN(CC)C(=O)C1=C(C)N(Cc2ccc(C(C)(C)C)cc2)C(=O)C(CC(=O)NCc2cccc3ccccc23)C1 (stereo not given) | 11.2 µM (active)
42 | Cc1ccc2c(c1)C1CN(C)CCC1N2S(=O)(=O)c1ccc(Oc2ccc([N+](=O)[O-])cc2)cc1 (stereo not given) | 11.2 µM (active)
43 | COc1ccccc1C(=O)Nc1ccc(C)c(S(=O)(=O)N2CCCCC2)c1 | 14.1 µM (active)
44 | NC(=S)N/N=C/c1coc2cc(Cl)ccc2c1=O | inactive
45 | CCCNC(=O)C1(C)CCCN(C(=O)c2cccc(OC(C)=O)c2C)C1 (stereo not given) | inactive
46 | CCOC(=O)C1(C)CCCN(C(=O)c2ccc(F)c(Cl)c2)C1 (stereo not given) | inactive
47 | Cc1cccc(NC(=S)N(CCN(C)C)C(C)c2ccco2)c1 (stereo not given) | inactive
48 | C=C1C(=O)[C@]23C[C@H]1CCC2[C@@]1(C)C(C[C@@H]3O)[C@](C)(C(=O)O)CC[C@@H]1O (stereo not given in full) | inactive
49 | CCc1cccc(NC(=O)CSc2nccn2C)c1 | inactive
50 | CCc1cccc(NC(=O)CCNS(=O)(=O)c2cccc3nonc23)c1 | inactive
51 | COc1cccc(NC(=O)CN(C)C(=O)/C=C/c2cn(-c3ccccc3)nc2-c2cccs2)c1 | 7.94 µM (active)
52 | C=CCn1c2c(c3ccccc31)CCC2 | inactive
53 | COc1cc(C(=O)N2CCOC23CCN(Cc2ccccc2)CC3)cc(OC)c1OC | inactive
54 | Cc1ccc(NC(=O)COC(=O)C2CC2)cc1S(=O)(=O)N1CCOCC1 | inactive
55 | CC(C)c1nc2ccc(C(=O)O)cc2[nH]1 | inactive
56 | Nc1ncnc2c1ncn2[C@@H]1O[C@H](CNC(=O)[C@H](N)Cc2cccnc2)[C@@H](O)[C@H]1O | inactive
57 | CCC1(CC)Cc2ccccc2-c2nc(CCl)[nH]c(=O)c21 | inactive
58 | CC(C)CC1C(=O)N(Cc2cn(CC3CCCCC3)nn2)CCS(=O)(=O)N1Cc1ccc(-c2ccc(Cl)cc2)cc1 (stereo not given) | inactive
59 | Cc1ccc(C(C)C)cc1OCCN1CCCC1 | inactive
60 | COc1ccccc1C(CNC(=O)c1ccc(C)c(S(=O)(=O)N2CCCCC2)c1)N(C)C (stereo not given) | inactive
